The source of these data is PMC4552634, “A New Set of Chemical Starting Points with Plasmodium falciparum Transmission-Blocking Potential for Antimalarial Drug Discovery” (PLoS ONE, 2015).

Each structure is given as a SMILES string. The campaign covered roughly 13,000 compounds. About 3,200 (25%) showed an effect of 50% or more. Some of the results follow.

The subject of the assay is P. falciparum stage V gametocytes. Details: BacTiter-Glo ATP luminescence viability of purified stage V gametocytes in 384-well plates, per cent inhibition versus DMSO. The following applies: 48 h, 5 µM; inhibitor.
The % Inhibition is the relative decrease from the control value, in per cent. For the compound `Cc1cc(-c2cccc(CNCCc3ccc(Cl)cc3)c2)cnc1N` [TCMDC-138091], the “% Inhibition” value was 14.17%.

`O=C(Nc1cccc(F)c1)NC1CCN(CCCCCNC(=O)C2CC2c2ccc(Cl)c(Cl)c2)CC1` (stereo not shown) [TCMDC-136248]: the “% Inhibition” value is reported as 79.62%.

For `O=C(NC1CCCCCC1)[C@@H]1CCCN1C(=O)c1ccc(O)c(-c2ccc(Cl)c(Cl)c2)c1` [TCMDC-140843], the “% Inhibition” value is 28.6%.

In the case of `O=C(Nc1cccc(-c2ccc(-c3nc4ccc(C(F)(F)F)cc4[nH]3)cc2)c1)c1csnn1` [TCMDC-136905], the “% Inhibition” value is 5.589%.

For `O=C(Nc1ccc(Cl)c(Cl)c1)Nc1ccc(F)c([N+](=O)[O-])c1` [TCMDC-125042], the “% Inhibition” value stood at -17.87%.

Turning to `CCCC1N=C(N)N=C(N)N1c1cccc(C(F)(F)F)c1` (stereo not shown) [TCMDC-131298], the “% Inhibition” value was -25.37%.

Take `O=C(NC1CCCCN(Cc2ccccc2O)C1)c1cccc(C(F)(F)F)c1` (stereo not drawn) [TCMDC-141743]: the “% Inhibition” value came out at 0.3319%.

Consider `NC(=NC1CC1)c1ccc2nc(CCCCCc3nc4ccc(C(N)=NC5CC5)cc4[nH]3)[nH]c2c1` [TCMDC-137236], for which the “% Inhibition” value was 9.891%.

As for `CCNc1cc(C(=O)N[C@@H](Cc2ccccc2)[C@H](O)CNCc2cc(OC)cc(OC)c2)cc(N2CCCS2(=O)=O)c1` [TCMDC-134557], the “% Inhibition” value is recorded as -5.029%.

For the compound `COc1cccc(C(NC(=O)c2ccccc2)c2ccc3cccnc3c2O)c1` (stereo not shown) [TCMDC-125755], the “% Inhibition” value is 75.54%.

Take `CS(=O)(=O)Nc1ccc2[nH]cc(C3CCN(CC4CCC(NC(=O)/C=C/c5ccccc5Cl)CC4)CC3)c2c1` (stereo not shown) [TCMDC-139887]: the “% Inhibition” value was determined as 39.39%.

Turning to `CCNc1cc(C(=O)N[C@@H](Cc2ccccc2)[C@H](O)CN[C@H]2CCc3ccccc32)cc(N2CCCC2=O)c1` [TCMDC-138917], the “% Inhibition” value amounted to 52.85%.

As to `Cc1[nH]c(C)c(-c2ccc(CCc3cccc(C(F)(F)F)c3)nc2)c(=O)c1Cl` [TCMDC-136014], the “% Inhibition” value amounted to 76.88%.

In the case of `COC(=O)c1ccc(Nc2nccc(Nc3ccc(Oc4ccccc4)cc3)n2)cc1` [TCMDC-138560], the “% Inhibition” value came to -28.54%.

In the case of `Fc1cccc(COc2ccc(Nc3ncnc4cc(/C=C/[C@@H]5CCCN5)sc34)cc2Cl)c1` [TCMDC-134401], the “% Inhibition” value was 10.77%.

As to `CCCCN=C(N)Nc1ccc(OCCCOc2ccc(NC(N)=NCCCC)cc2)cc1` [TCMDC-137616], the “% Inhibition” value was 55.77%.

Take `O=C(NCCCCN1CCN(c2cccc3c2CCCC3)CC1)c1ccc(NC(=O)c2ccc(Cl)cc2)cc1` [TCMDC-138513]: the “% Inhibition” value is -3.326%.

Consider `O=C(COc1cccc([N+](=O)[O-])c1)Nc1ccc(-c2nc3ccccc3[nH]2)cc1` [TCMDC-123683], for which the “% Inhibition” value is 43.84%.

With `CC1(C)C(=O)Nc2ccccc2N1C(=O)CN1CCN(c2ccccc2O)CC1` [TCMDC-124856], the “% Inhibition” value is reported as -25.41%.

Turning to `CCCCCC(C)c1cc(O)c2c(c1)OC(C)(C)C=C2C1=CCN(Cc2ccccc2)CC1` (stereo not shown) [TCMDC-131350], the “% Inhibition” value was found to be -56.28%.

As for `OC1CCC(Nc2ccc3ncc(-c4ccc(Cl)cc4)n3n2)CC1` (stereo not drawn) [TCMDC-136693], the “% Inhibition” value is 13.04%.

For the compound `COc1cc(CCN(C)Cc2ccc(OC)c(OC)c2)ccc1NC(=O)c1cccc2c(=O)c3cccc(F)c3[nH]c12` [TCMDC-131854], the “% Inhibition” value is 37.94%.

In the case of `O=C(Nc1ccc(Cl)cc1)c1cccc(S(=O)(=O)NC2CCN(CC3CCCCC3)CC2)c1` [TCMDC-132807], the “% Inhibition” value is on record as 80.59%.

For the compound `CNc1cc(-c2ccc3ccnc(N)c3c2)nc(N)n1.O=CO` [TCMDC-136539], the “% Inhibition” value is listed as 29.83%.

As to `CC1CCCCN1CCCNc1ncc2c(-c3ccc(NC(=O)Nc4cc(C(F)(F)F)ccc4F)c(F)c3)nn(C)c2n1` (stereo not drawn) [TCMDC-141608], the “% Inhibition” value is reported as 97.41%.

With `CC(C)(C)c1nn(-c2ccccc2)c2[nH]c(=O)c(CNCc3ccc4c(c3)OCO4)cc12` [TCMDC-123910], the “% Inhibition” value is given as 11.81%.

With `CCN(CCCN1CCCCC1)c1nccc(Nc2ccc(Cl)cc2)n1` [TCMDC-137046], the “% Inhibition” value is 6.161%.

For the compound `Cc1cccc2nc(-c3ccc(-c4ccc(CN5CC(C)OC(C)C5)cc4)cc3)[nH]c12.O=C(O)C(F)(F)F` (stereo not drawn) [TCMDC-133823], the “% Inhibition” value was -0.7329%.

Regarding `COc1ccccc1NC(=O)c1cc(C(=O)c2cc(Cl)ccc2O)cn(-c2ccccc2OC)c1=O` [TCMDC-124338], the “% Inhibition” value was found to be 29.65%.

As to `OC(CNc1ccnc(Nc2cccc(Cl)c2)n1)c1cccc(C(F)(F)F)c1` (stereo not drawn) [TCMDC-136586], the “% Inhibition” value is on record as -39.19%.

As to `Cc1ccc(/C=C/C(=O)NC2CCC(N3CCC(c4ccccc4C)CC3)CC2)cc1C` (stereo not shown) [TCMDC-133526], the “% Inhibition” value is -66.55%.

As to `COc1cc(-c2cc(-c3ccc(OCCN(C)C)cc3)[nH]c2-c2ccncc2)ccc1Cl` [TCMDC-141251], the “% Inhibition” value came out at -2.677%.

Turning to `Cc1cc(N(C)C)nc(Nc2ccc(NS(=O)(=O)c3ccccc3)cc2)n1` [TCMDC-124952], the “% Inhibition” value is 7.952%.

On to `COc1ccccc1N(C)CCNc1cc(C)nc(Nc2ccccc2)n1` [TCMDC-133455], for which the “% Inhibition” value came out at -20.01%.

In the case of `CNC(=O)C1Cc2c([nH]c3ccc(Br)cc23)C2(CCN(CCc3ccccc3)CC2)N1` (stereo not shown) [TCMDC-141185], the “% Inhibition” value is recorded as -21.04%.

`COc1ccc(OCCCN2CCN(CC(c3ccc(F)cc3)N3CCN(C(C)C)CC3)CC2)c2ccccc12` (stereo not drawn) [TCMDC-135639]: the “% Inhibition” value is on record as 74.93%.

In the case of `Cc1cccc(NC(=O)c2cnc(N3CCN(c4ccncc4)CC3)c(Cl)c2)c1` [TCMDC-134625], the “% Inhibition” value is 39.85%.

On to `COc1ccc2nc3cc(Cl)ccc3c(N)c2c1.Cl` [TCMDC-125835], for which the “% Inhibition” value is reported as 124.4%.

Regarding `N#Cc1ccc(C2CCN(CC[C@H](N)Cc3ccc(Cl)s3)CC2)cc1` [TCMDC-132358], the “% Inhibition” value was determined as 63.71%.

On to `COc1cc2ncnc(Nc3ccc(OCc4ccccc4)c(C(F)(F)F)c3)c2cc1OC` [TCMDC-131921], for which the “% Inhibition” value stood at 4.607%.

On to `CCOc1ccc(C(C)NC(=O)Nc2ccccc2)cc1OCC` (stereo not shown) [TCMDC-123556], for which the “% Inhibition” value was 52.41%.

As for `Cc1cccc(Cn2ccc3c4c(N)nc(N)nc4ccc32)c1` [TCMDC-137814], the “% Inhibition” value amounted to 60.36%.

Turning to `O=C(Nc1nc2cc(S(=O)(=O)NCCCN3CCOCC3)ccc2n1CCCn1ccnc1)c1ccc(Cl)cc1` [TCMDC-141624], the “% Inhibition” value is listed as 31.25%.

For `O=C(CCc1ccccc1)NC(c1ccc(Cl)cc1)c1ccc2cccnc2c1O` (stereo not shown) [TCMDC-123537], the “% Inhibition” value came to 82.06%.

As to `CC(C)CNCc1cccc(-c2cccc(CN(CCCN3CCN(C)CC3)C(=O)/C=C/c3ccccc3)c2)c1` [TCMDC-140541], the “% Inhibition” value is given as 106.7%.

Take `CCc1cn(C)c2c(N3CCCC3=O)cc(C(=O)N[C@@H](Cc3ccccc3)[C@H](O)CNCc3cccc(OC)c3)cc12` [TCMDC-135195]: the “% Inhibition” value is 21.06%.

For `Cc1[nH]c(C)c(-c2ccc(-c3ccc(C(F)(F)F)cc3C(F)(F)F)nc2)c(=O)c1Br` [TCMDC-136013], the “% Inhibition” value stood at 70.39%.

Consider `CC1CN(Cc2cccc(C#N)c2)CCN1c1ccc(NC(=O)c2cccs2)cc1` (stereo not shown) [TCMDC-134969], for which the “% Inhibition” value was -7.267%.

On to `CC12CN3CC(C)(CN(C1)C3c1cc(Br)ccc1O)C2O` (stereo not shown) [TCMDC-123838], for which the “% Inhibition” value is reported as -31.33%.

On to `Clc1ccccc1OCc1ccccn1` [TCMDC-125865], for which the “% Inhibition” value came to -0.5645%.

Turning to `CN(C)CCN(C)Cc1cccc(-c2ccc3c(Nc4ccc(F)cc4Cl)ccnc3c2)c1` [TCMDC-138416], the “% Inhibition” value was 87.2%.

As to `COc1ccc(-c2nc3c(NCc4ccccc4)nccc3[nH]2)c(OC)c1` [TCMDC-137551], the “% Inhibition” value is -15.03%.

Take `O=[N+]([O-])c1ccc(Oc2ccccc2CNCC2CCN(CC3CCCCC3)CC2)cc1` [TCMDC-141414]: the “% Inhibition” value is on record as 46.86%.

On to `O=c1cc(NCc2ccccc2NCc2ccc(Cl)c(Cl)c2)[nH]c2ccccc12` [TCMDC-139499], for which the “% Inhibition” value amounted to -0.9265%.

As to `Fc1ccc2nc(-c3cccc(-c4ccc(CN5CCCCC5)cc4)c3)[nH]c2c1` [TCMDC-133887], the “% Inhibition” value was 2.75%.

`CCCCCCN(C(=O)OCc1ccccc1)C1CCN(C(=O)OC(C)(C)C)CC1C(=O)OCC` (stereo not shown) [TCMDC-140339]: the “% Inhibition” value is reported as 26.28%.

On to `CCOc1ccccc1CON1C(N)=NC(N)=NC1(C)C` [TCMDC-131583], for which the “% Inhibition” value came to 17.24%.

Consider `CN1CCC(NCc2cccc(-c3ccc(S(=O)(=O)NCCN4CCCC4)c(F)c3)c2)CC1` [TCMDC-132222], for which the “% Inhibition” value is recorded as 88.17%.

On to `Cc1ccc(NC(=O)NC2CCN(CCCCCNC(=O)C3CC3c3ccc(Cl)c(Cl)c3)CC2)cc1` (stereo not shown) [TCMDC-136247], for which the “% Inhibition” value was determined as -44.45%.

For `O=C(NC(CCCN1CCC2(CC1)OCc1ccccc12)c1ccc(Cl)c(Cl)c1)c1cc(C(F)(F)F)cc(C(F)(F)F)c1` (stereo not shown) [TCMDC-141897], the “% Inhibition” value worked out at 69.2%.

Take `COc1ccc(Oc2ccc(-c3c(C)[nH]c(C)cc3=O)cc2)cc1` [TCMDC-137401]: the “% Inhibition” value worked out at 68.99%.

Turning to `Nc1cccc(CNCc2cccc(-c3csc(-c4nc5ccccc5[nH]4)c3)c2)c1` [TCMDC-132925], the “% Inhibition” value is on record as -31.54%.

In the case of `COc1ccc2ncc(Cl)c(N3CCC(CCNCc4ccc5c(n4)NC(=O)CS5)CC3)c2c1.Cl` [TCMDC-141958], the “% Inhibition” value worked out at 0.05948%.

`COc1ccc(NC(=O)Nc2ccc(Nc3nc(C)cc(N4CCCC4)n3)cc2)cc1` [TCMDC-124958]: the “% Inhibition” value is given as 27.34%.

Turning to `Cn1cncc1C(=O)Nc1cccc(-c2ccc(-c3nc4ccc(F)cc4[nH]3)cc2)c1` [TCMDC-137059], the “% Inhibition” value worked out at -26.92%.

With `CSc1cccc(Nc2nc3ccc(S(=O)(=O)NCC(C)C)cc3n2C(C)C(C)C)c1` (stereo not drawn) [TCMDC-136235], the “% Inhibition” value worked out at -38.43%.

For the compound `Cn1cnc(CCNC(=O)c2ccc(-c3ccc(-c4nc5cc(C(F)(F)F)ccc5[nH]4)s3)cc2)c1` [TCMDC-132500], the “% Inhibition” value is -12.71%.

In the case of `CCCN(C(=O)c1ccccc1C)c1nnc(-c2cccc(C)c2)s1` [TCMDC-124387], the “% Inhibition” value is given as 20.16%.

As for `CCNc1cc(C(=O)N[C@@H](Cc2ccccc2)[C@H](O)CNC2(CC)CCCCC2)cc(N2CCCCS2(=O)=O)c1` [TCMDC-135209], the “% Inhibition” value came out at 82.14%.

With `N#Cc1ccc2c(c1)CCN(CCC1CCC(NC(=O)/C=C/c3ccc4ccccc4c3)CC1)CC2` (stereo not shown) [TCMDC-139779], the “% Inhibition” value was -26.43%.
